Reference: PubChem BioAssay AID1159580 (chemical genetic matrix, 2015)
Where “and” joins values, the source holds several entries; their conditions need not be identical. Equal entries are not always repeated. Out of some 5,500 compounds screened, about 2,000 (36%) were called active. Not shown: some 18% with an inconclusive outcome. Rule as the data show it: active = normalized growth mostly below about 0.91 (no sharp cut-off); inconclusive = no clear call, values can overlap the other calls; inactive = mostly above about 0.92. This is one part of the list.

Test: chemical genetic growth profiling, strain panel (AID 1159580);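 also: tested at 20 µM; growth read once vehicle control cultures reached saturation at 30 °C; 1 = growth at the plate median or of vehicle wells; lower values mean less growth of the strain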
Conditions: S. cerevisiae deletion strains, growth OD

Measured: normalized growth

CC(C)OC(=O)C(C)(C)Oc1ccc(C(=O)c2ccc(Cl)cc2)cc1
active: locus YDR162C, strain NBP2, hits give low values 0.671 | locus YGR229C, strain SMI1, hits give low values 0.763
inactive: locus YAL013W, strain DEP1, hits give low values 1.01 | locus YAL021C, strain ccr4, hits give low values 1 | locus YAL026C, strain drs2, hits give low values 0.976 | locus YAL030W, strain snc1, hits give low values 0.971 | locus YAL040C, strain CLN3, hits give low values 1.08 | locus YBL061C, strain skt5, hits give low values 0.966 | locus YBR009C, strain hhf1, hits give low values 0.949 | locus YBR021W, strain FUR4, hits give low values 0.976 | locus YBR023C, strain chs3, hits give low values 0.97 | locus YBR171W, strain sec66, hits give low values 0.965 | locus YBR229C, strain ROT2, hits give low values 1 | locus YBR231C, strain swc5, hits give low values 0.969 | locus YBR279W, strain paf1, hits give low values 0.973 | locus YCL011C, strain gbp2, hits give low values 0.954 | locus YCL016C, strain dcc1, hits give low values 0.975 | locus YCL029C, strain bik1, hits give low values 1.01 | locus YCL061C, strain MRC1 (second series), hits give low values 0.982 | locus YCL061C, strain MRC1, hits give low values 0.981 | locus YCL069W, strain vba3, hits give low values 0.978 | locus YCR088W, strain abp1, hits give low values 0.977 | locus YDL005C, strain med2, hits give low values 0.961 | locus YDL035C, strain GPR1, hits give low values 0.942 | locus YDL040C, strain nat1, hits give low values 0.966 | locus YDL074C, strain BRE1, hits give low values 0.931 | locus YDL101C, strain DUN1, hits give low values 1.01 | locus YDL134C, strain PPH21, hits give low values 0.995 | locus YDL185W, strain tfp1, hits give low values 0.995 | locus YDL192W, strain arf1, hits give low values 0.987 | locus YDR001C, strain nth1, hits give low values 0.971 | locus YDR069C, strain doa4, hits give low values 0.975 | locus YDR101C, strain arx1, hits give low values 0.987 | locus YDR137W, strain rgp1, hits give low values 0.943 | locus YDR150W, strain NUM1, hits give low values 1.01 | locus YDR159W, strain sac3, hits give low values 0.982 | locus YDR195W, strain ref2 0.982 | locus YDR297W, strain sur2, hits give low values 0.976 | locus YDR318W, strain mcm21, hits give low values 0.969 | locus YDR334W, strain swr1, hits give low values 0.976 | locus YDR335W, strain msn5, hits give low values 0.977 | locus YDR363W, strain ESC2, hits give low values 0.969 | locus YDR388W, hits give low values 0.983 | locus YDR392W, strain spt3, hits give low values 0.923 | locus YDR502C, strain sam2, hits give low values 0.979 | locus YEL003W, strain gim4, hits give low values 0.979 | locus YEL037C, strain rad23, hits give low values 1.01 | locus YEL061C, strain CIN8 (second series), hits give low values 0.963 | locus YEL061C, strain CIN8, hits give low values 1.01 | locus YER002W, strain NOP16, hits give low values 1 | locus YER015W, strain faa2, hits give low values 0.967 | locus YER016W, strain bim1, hits give low values 0.978 | locus YER110C, hits give low values 0.998 | locus YER111C, strain swi4, hits give low values 0.961 | locus YER155C, strain BEM2 (second series), hits give low values 0.977 | locus YER155C, strain BEM2, hits give low values 1 | locus YER167W, strain BCK2, hits give low values 0.987 | locus YFR010W, strain ubp6, hits give low values 0.964 | locus YGL078C, strain dbp3, hits give low values 0.991 | locus YGL086W, strain mad1, hits give low values 0.979 | locus YGL167C, strain pmr1, hits give low values 0.957 | locus YGL173C, strain kem1, hits give low values 0.977 | locus YGL227W, strain vid30, hits give low values 0.967 | locus YGL240W, strain doc1, hits give low values 0.991 | locus YGL248W, strain PDE1, hits give low values 0.969 | locus YGL253W, strain hxk2, hits give low values 0.972 | locus YGR078C, strain PAC10, hits give low values 0.944 and 0.983 | locus YGR135W, strain pre9, hits give low values 0.987 | locus YGR252W, strain gcn5, hits give low values 0.995 | locus YHR013C, strain ard1, hits give low values 0.963 | locus YHR027C, strain rpn1, hits give low values 0.986 | locus YHR030C, strain SLT2, hits give low values 0.989 and 0.966 | locus YHR079C, strain IRE1 (second series), hits give low values 0.987 | locus YHR079C, strain IRE1, hits give low values 0.952 | locus YHR094C, strain hxt1, hits give low values 0.977 | locus YHR129C, strain ARP1, hits give low values 1 | locus YHR142W, strain chs7, hits give low values 0.966 | locus YHR200W, strain rpn10, hits give low values 0.995 | locus YIL066C, strain RNR3, hits give low values 0.971 | locus YIL073C, strain SPO22, hits give low values 0.741 | locus YIL125W, strain kgd1, hits give low values 0.991 | locus YIR030C, strain dcg1, hits give low values 0.983 | locus YJL092W, strain hpr5, hits give low values 0.975 | locus YJL095W, strain BCK1 (second series), hits give low values 0.981 | locus YJL095W, strain BCK1, hits give low values 0.971 and 0.954 | locus YJL115W, strain asf1, hits give low values 0.972 | locus YJL129C, strain trk1, hits give low values 0.893 | locus YJL134W, strain LCB3, hits give low values 1 | locus YJL154C, strain vps35, hits give low values 0.973 | locus YJL164C, strain tpk1, hits give low values 0.964 | locus YJL166W, strain qcr8, hits give low values 0.955 | locus YJL168C, strain set2, hits give low values 0.983 | locus YJL187C, strain SWE1 (second series), hits give low values 1 | locus YJL187C, strain SWE1, hits give low values 0.97 | locus YJR043C, strain POL32, hits give low values 1.01 | locus YJR066W, strain TOR1, hits give low values 0.873
